PubChem BioAssay (NCI)
Compounds without any hit were thinned out: in the full panel of roughly 79,000, 15% have a hit. The source made the active and inactive calls. No stated cut-off is given here; in the data, active means growth inhibition above about 70%; inactive means the rest.

Tests used:
[1] = NCI Yeast Anticancer Drug Screen. Data for the rad50 strain (AID 155);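 further: 0% = growth of vehicle-only cultures of the same strain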; conditions: S. cerevisiae rad50 strain growth inhibition, stronger effect = higher value
Summary of the method: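 Relative growth inhibition (compound vs vehicle) was measured in yeast with a defined repair-gene alteration.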

[2] = NCI Yeast Anticancer Drug Screen. Data for the mec2-1 strain (AID 157); conditions: S. cerevisiae mec2-1 strain, stronger effect = higher value
Summary of the method: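 Strain: mec2-1 (DNA repair/cell cycle alteration). Compound exposure, then growth measured; inhibition expressed relative to vehicle.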

[3] = NCI Yeast Anticancer Drug Screen. Data for the sgs1 mgt1 strain (AID 161);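 further: 0% = growth of cultures given vehicle only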; conditions: S. cerevisiae sgs1 mgt1 strain, stronger effect = higher value
Summary of the method: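 Test agents were incubated with a DNA-repair-mutant yeast strain. Growth was then read and compared against vehicle-treated controls.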

[4] = NCI Yeast Anticancer Drug Screen. Data for the cln2 rad14 strain (AID 165);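 further: 0% = growth equal to vehicle treated cultures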; conditions: S. cerevisiae cln2 rad14 strain, stronger effect = higher value
Summary of the method: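 Compounds are applied to the cln2 rad14 yeast strain, and growth is then compared with that of vehicle-treated cultures to give inhibition.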

[5] = NCI Yeast Anticancer Drug Screen. Data for the bub3 strain (AID 167); conditions: S. cerevisiae bub3 mutant strain, stronger effect = higher value
Summary of the method: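 Screening used yeast with an engineered genetic alteration affecting cell cycle control. Compound-exposed cultures were compared with vehicle cultures, and reduced growth was taken as inhibition.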

[6] = NCI Yeast Anticancer Drug Screen. Data for the mlh1 rad18 strain (AID 175); conditions: S. cerevisiae mlh1 rad18 strain growth inhibition, stronger effect = higher value
Summary of the method: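 Read-out is yeast growth inhibition, calculated against vehicle-only controls. The compound was applied to a strain engineered with DNA damage repair alterations.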

[7] = at 5.0 µM (retest, dose inferred, filed as 0.5)
[8] = at 50.0 µM (retest, dose inferred, filed as 5.0)

Measured: growth inhibition

CC#N.FC(F)(F)C#CC(F)(F)F.FC(F)(F)C#CC(F)(F)F.FC(F)(F)C#CC(F)(F)F.[W]
active: [1]; [7] 90% | [1]; [8] 99% | [1]; at 50.0 µM 99.4% | [2]; [7] 83% | [2]; [8] 99% | [2]; at 50.0 µM 99.5% | [3]; [7] 90% | [3]; [8] 99% | [3]; at 50.0 µM 99.7% | [4]; [7] 85% | [4]; [8] 99% | [4]; at 50.0 µM 99.2% | [5]; [7] 94% | [5]; [8] 99% | [5]; at 50.0 µM 99.6% | [6]; [7] 95% | [6]; [8] 99% | [6]; at 50.0 µM 99.3%

O=P(Nc1ccccc1)(Oc1ccccc1)N1CCN(c2ccccc2)CC1 (centres undefined)
active: [1]; [8] 97% | [1]; at 50.0 µM 71.2% | [2]; [8] 96% | [2]; at 50.0 µM 80.7% | [3]; [8] 97% | [3]; at 50.0 µM 84.5% | [4]; [8] 96% | [4]; at 50.0 µM 85.9% | [5]; [8] 96% | [5]; at 50.0 µM 87.2% | [6]; [8] 96% | [6]; at 50.0 µM 86.5%
inactive: [1]; [7] 0% | [2]; [7] -29% | [3]; [7] -32% | [4]; [7] 22% | [5]; [7] 14% | [6]; [7] -1%

CCC[CH2][Sn]1([CH2]CCC)[O]N=Cc2ccccc2[O]1
inactive: [1]; [7] 46% | [2]; [7] 50% | [4]; [7] 62%
active: [1]; [8] 94% | [1]; at 50.0 µM 86.8% | [2]; [8] 97% | [2]; at 50.0 µM 90.5% | [3]; [7] 79% | [3]; [8] 98% | [3]; at 50.0 µM 88.2% | [4]; [8] 97% | [4]; at 50.0 µM 87.1% | [5]; [7] 85% | [5]; [8] 98% | [5]; at 50.0 µM 90.1% | [6]; [7] 73% | [6]; [8] 97% | [6]; at 50.0 µM 88.3%

CC(=O)[O-].CC(=O)[O-].O=C(N/N=C/c1cc(Cl)cc(Cl)c1[OH2+])c1ccncc1.[Mn+2]
active: [1]; [8] 96% | [1]; at 50.0 µM 97.8% | [2]; [8] 98% | [2]; at 50.0 µM 97.2% | [3]; [8] 92% | [3]; at 50.0 µM 98% | [4]; [8] 95% | [4]; at 50.0 µM 97% | [5]; [8] 96% | [5]; at 50.0 µM 97.5% | [6]; [8] 95% | [6]; at 50.0 µM 98.2%
inactive: [1]; [7] 24% | [2]; [7] 40% | [3]; [7] 40% | [4]; [7] 1% | [5]; [7] 11% | [6]; [7] 3%

Cc1cc(O)c2c(c1)C(=O)C13C(=C2O)C(=O)C2C(O)C1C1C(O)C3C(=O)C3=C(O)c4c(O)cc(C)cc4C(=O)C321 (centres undefined)
active: [2]; at 50.0 µM 76.2% | [3]; at 50.0 µM 79.5% | [5]; [7] 88% | [5]; [8] 70% | [5]; at 50.0 µM 80.2%
inactive: [1]; [7] 18% | [1]; [8] 44% | [1]; at 50.0 µM 69.7% | [2]; [7] 57% | [2]; [8] 46% | [3]; [7] 40% | [3]; [8] 48% | [4]; [7] 64% | [4]; [8] 47% | [4]; at 50.0 µM 60.1% | [6]; [7] 34% | [6]; [8] 42% | [6]; at 50.0 µM 69%

N#CN(Cc1ccccc1)C(c1ccccc1)(c1ccccc1)c1ccccc1.[Cl][Sn]([c]1ccccc1)([c]1ccccc1)[c]1ccccc1
active: [1]; [7] 99% | [1]; [8] 91% | [1]; at 50.0 µM 97.3% | [2]; [7] 100% | [2]; [8] 94% | [2]; at 50.0 µM 98.3% | [3]; [7] 100% | [3]; [8] 91% | [3]; at 50.0 µM 98% | [4]; [7] 99% | [4]; [8] 85% | [4]; at 50.0 µM 97.5% | [5]; [7] 99% | [5]; [8] 87% | [5]; at 50.0 µM 98.1% | [6]; [7] 99% | [6]; [8] 88% | [6]; at 50.0 µM 98%

COc1ccc(CC2C(=O)NC(C)C(=O)N(C)C3C(=O)N(C)C(Cc4ccc(O)c(c4)Oc4ccc(cc4)C3O)C(=O)NC(C)C(=O)NC(C)C(=O)N2C)cc1 (centres undefined)
active: [1]; [8] 80% | [1]; at 50.0 µM 75.9% | [4]; [8] 88% | [4]; at 50.0 µM 84.5% | [5]; [8] 81% | [6]; [8] 87%
inactive: [1]; [7] -8% | [2]; [7] 29% | [2]; [8] 69% | [2]; at 50.0 µM 47.5% | [3]; [7] 12% | [3]; [8] 63% | [3]; at 50.0 µM 54.3% | [4]; [7] 27% | [5]; [7] 19% | [5]; at 50.0 µM 65.4% | [6]; [7] 10% | [6]; at 50.0 µM 63%

O=P(c1ccccc1)(c1ccccc1)c1ccccc1.O=P(c1ccccc1)(c1ccccc1)c1ccccc1.S=C=[N][Sn]([N]=C=S)([N]=C=S)[c]1ccccc1
active: [1]; [8] 98% | [1]; at 50.0 µM 99.5% | [2]; [8] 99% | [2]; at 50.0 µM 99.5% | [3]; [8] 99% | [3]; at 50.0 µM 99% | [4]; [8] 98% | [4]; at 50.0 µM 97.8% | [5]; [8] 99% | [5]; at 50.0 µM 99.2% | [6]; [7] 72% | [6]; [8] 99% | [6]; at 50.0 µM 97.7%
inactive: [1]; [7] 58% | [2]; [7] 21% | [3]; [7] 62% | [4]; [7] -2% | [5]; [7] -2%
